# Experimental data reported in PubChem BioAssay.
# Assay: probe aWnt5a binding to arrayed compounds – biochemical, biotinylated probe, 635/667 nm fluorescence, primary screen (AID 1113);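 also: score merges 667 nm fluorescence intensity with signal-to-noise per printed feature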
# Details: small-molecule microarray, higher = more signal
row,Compound,composite z-score
1,CCCCC=C[C@@H](NC(=O)CCc1ccccc1)c1ccccc1,0.145
2,C[N+](C)(C)CCCCCCNC(=O)[C@H]1C[C@H]2C(=O)N3CCC[C@H]3C(=O)N2[C@H]1c1cccc(OCCO)c1,-0.135
3,COc1cccc(C)c1NC(=O)O[C@H]1[C@H](OC(=O)Nc2ccccc2)[C@H](OC(=O)Nc2ccccc2)[C@@H](OC)O[C@@H]1CO,0.0775
4,CC(C)NC(=O)[C@@]1(Cc2ccccc2I)c2ccccc2C(=O)N(Cc2ccccc2C(F)(F)F)[C@H]1c1ccc(CO)cc1,-0.096
5,COCCCNC(=O)[C@@]1(Cc2ccccc2CN=[N+]=[N-])N=C(c2ccc(OCCCO)cc2)O[C@H]1c1ccccc1N=[N+]=[N-],0.0388
6,C=C(C)[C@@H]1CC=C(C(O)C2C=CC3C(=O)N(C4CCCCC4)C(=O)C3N2Nc2ccc(OC)cc2)CC1 (some centres undefined),-0.0738
7,C=CCC(OC(C)=O)[C@@H]1[C@@H](N(Cc2ccc(-c3ccccc3)cc2)C(=O)Cc2ccc(OC)cc2)c2cc(OCCCO)ccc2N1C(=O)c1ccc(-c2ccccc2)cc1 (some centres undefined),-0.0718
8,CC(C)=CCCC(C)=CC(O)C1C=CC2C(=O)N(c3ccccc3)C(=O)C2N1Nc1ccc([N+](=O)[O-])cc1 (centres undefined),-0.0194

# Assay: probe aShh binding to arrayed compounds – biochemical, biotinylated probe, 635/667 nm fluorescence, primary screen (AID 1114);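 also: probe is biotin-labelled aShh protein from a stem cell growth factor screen; measures binding of labelled protein to compounds printed on the slide; score merges feature fluorescence at 667 nm with signal-to-noise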
# Details: small-molecule microarray, higher = more signal
row,Compound,composite z-score
1,COC(=O)[C@H]1N=C(c2ccc(OCCCO)cc2)O[C@H]1c1ccccc1CN=[N+]=[N-],0.105
2,C[N+](C)(C)CCCCNC(=O)[C@H]1C[C@H]2C(=O)NCC(=O)N2[C@H]1c1ccc(O)cc1,-0.291
3,CN(C)CCCCCCNC(=O)[C@@H]1C[C@@H]2C(=O)NCC(=O)N2[C@@H]1c1ccc(O)cc1,0.46
4,COc1ccc(C#Cc2ccc3c(c2)[C@]2(C(=O)N3)[C@H](c3ccc(OCCO)cc3)N3[C@H](c4ccccc4)[C@H](c4ccccc4)OC(=O)[C@H]3[C@@H]2C(=O)N2CCN(c3ncccn3)CC2)cc1,-0.262
5,[N-]=[N+]=NCc1ccccc1[C@H]1OC(c2ccc(OCCCO)cc2)=N[C@@]1(Cc1ccccc1)C(N)=O,-0.0576
6,C#CCOC(=O)N[C@H](C=CCCCC)c1ccccc1,0.413
7,COc1cccc(C[C@H]2C[C@@H](CO[Si](C(C)C)(C(C)C)C(C)C)N3C(=O)[C@]4(C(C)=O)O[C@]23[C@H]2C(=O)N(C)C(=O)[C@H]24)c1,0.138
8,C=C(COC)/C(=C/C[C@@H](OC(=O)c1ccncc1)c1cccc(OCCO)c1)c1cc(C(=O)OC)ccc1OC,0.0048
9,C[N+](C)(C)CCCC[C@@H]1NC(=O)[C@@H]2C[C@H](C(=O)NCCCCCNC(=O)CS)[C@H](c3cccc(OCCO)c3)N2C1=O,0.151
10,CCCCCCCCCCC(O)C1C=CC2C(=O)NC(=O)C2N1Nc1ccccn1 (centres undefined),0.337
11,CCOC(=O)C[C@H]1[C@H](OC(=O)c2ccc(C(=O)c3ccccc3)cc2)[C@@H](NC(=O)C2CCCCC2)c2cc(OCCCO)ccc2N1C(=O)Cc1ccc(OC)cc1,-0.0769
12,COc1ccc([Si](C)(C)[C@@H]2[C@@H](CCO)O[C@]3(C(=O)N(Cc4ccc(N5C(=O)c6ccccc6Oc6ccccc65)cc4)c4ccccc43)[C@H]2C)cc1,-0.138
13,O=C1O[C@@H](c2ccccc2)[C@@H](c2ccccc2)N2[C@@H](c3ccc(O)cc3)[C@]3(C(=O)Nc4ccc(C#CC5(O)CCCCCC5)cc43)[C@@H](C(=O)N3CCN(c4ncccn4)CC3)[C@H]12,0.255
14,COCCCNC(=O)[C@@]1(C)c2ccccc2C(=O)N(c2ccc(C)cn2)[C@H]1c1ccc(CO)cc1,0.283
15,COc1ccc([Si](C)(C)[C@H]2[C@H](CCO)O[C@@]3(C(=O)N(Cc4cccc(N5CCOC5=O)c4)c4ccccc43)[C@@H]2C)cc1,0.0668
16,O=C(N1CCOCC1)[C@@]1(CCS(=O)(=O)c2ccccc2)COC(c2ccc(OCCCO)cc2)=N1,0.314
17,COCCOC(=O)N1C(=O)[C@@]2(c3cc(C#Cc4ccc(OC)cc4)ccc31)[C@H](C(N)=O)[C@H]1C(=O)O[C@H](c3ccccc3)[C@H](c3ccccc3)N1[C@@H]2c1ccc(OCCO)cc1,-0.12
18,C=C[C@H](C)[C@H](OC(=O)Nc1ccc(SC)cc1)c1ccc(O)c2ccccc12,0.0952
19,C=C(CCCC)/C(=C/C[C@H](OC(=O)c1ccncc1)c1ccc(CO)o1)c1cc(C(=O)OC)ccc1OC,0.256
20,CN1C(=O)C2C=CC(C(O)c3cccc4ccccc34)N(NC(=O)OC(C)(C)C)C2C1=O (centres undefined),-0.0813
21,COc1cc2c(cc1OC)CN(C(=O)[C@@H]1[C@H]3C(=O)O[C@H](c4ccccc4)[C@H](c4ccccc4)N3[C@H](c3ccc(OCCO)cc3)[C@@]13C(=O)Nc1ccc(C#CCCO)cc13)CC2,0.391
